Screening results as filed in PubChem.
Compounds with a hit are over-represented: about 3.2% of the library has one in this group of screens.
LGR2 antag: inhibitors of bursicon-induced Drosophila LGR2 receptor cAMP signaling; HEK293 LGR2, CRE-luciferase, bursicon-stimulated, 4 h; inhibition, % at 9.99 µM; 380,000 tested, 0.35% active; AID 720647;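 active = drop in luminescence signal, shown as inhibition above about 50% in the replicate tests, limit read from the data, passing the limit was not always enough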;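 note: agonist challenge used bursicon conditioned medium at about half maximal strength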
TWEAK Fn14 block: blocks TWEAK-Fn14 interaction in a reporter cell assay; AID 1159606; 360,000 tested, 2% active; TWEAK-stimulated Fn14 reporter cells, luciferase luminescence, 8 h; inhibition, % at 10 µM; in the data active = inhibition above about 50%
EWS-Fli inh: inhibitors of EWS/Fli oncoprotein transcriptional activity | A673 NR0B1-luciferase reporter, viability-normalised | inhibition, % at 12.6 µM | 350,000 tested, 0.67% active | AID 651661;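 active = mean inhibition of at least 50% after viability correction, with every replicate also passing that limit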;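 note: firefly luciferase signal divided by Alamar Blue viability fluorescence both relative to DMSO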
TROY NFkB inh: TROY signaling inhibition | Q293 LMP1-TROYcd NF-kB luciferase reporter, 4 h | AID 1347056 | 360,000 tested, 0.98% active | inhibition, % at 10 µM;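 active = compounds whose plate-normalised and pattern-corrected inhibition of the luciferase reporter signal at the single screening dose is 50% or more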
PAX8 reporter: lowers PAX8-driven luciferase in RMG-I cells; RMG-I TPO-luciferase reporter, SteadyGlo, 24 h; inhibition, % at 12.6 µM; 360,000 tested, 1.2% active; AID 652154;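 active = mean replicate inhibition at least 60% with every replicate also reaching 60%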;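 note: luciferase light reporting Pax8 driven TPO promoter activity; plate controls were median of neutral control wells for no effect and mitoxantrone controls for full effect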
EBV LMP1 NFkB: inhibitors of Epstein-Barr LMP1-induced NF-kappaB reporter. LMP1-induced NF-kappaB luciferase reporter cells, luminescence. 350,000 tested, 0.69% active. inhibition, % at 12.5 µM; in the data active = inhibition above about 41%;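 note: 0% = neutral control wells and 100% = reference inhibitor control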
The depositor's hits bear a star; ! = repeats disagree.

Results for Cc1ccc(O)c(N=Nc2ccccc2)n1 ?
LGR2 antag: inconclusive; TWEAK Fn14 block: 57.5*; EWS-Fli inh: -84.5; TROY NFkB inh: 25.6; PAX8 reporter: -107.9; EBV LMP1 NFkB: 9.9

Results for O=C(CN1C(=O)c2ccccc2S1(=O)=O)c1ccc(O)c(O)c1 ?
LGR2 antag: 4.4; TWEAK Fn14 block: 47.9; EWS-Fli inh: 22.1; TROY NFkB inh: 28.6; PAX8 reporter: -4.1; EBV LMP1 NFkB: 23.1

What do the screens show for `CN1c2ccc(-c3ccccc3F)cc2[C@@H]2[C@@H](CCN2S(=O)(=O)c2ccc(F)cc2)[C@@H]1CO`?
LGR2 antag: 14.9; EWS-Fli inh: 8.8; PAX8 reporter: -10.4

How did C[C@H]1CCCCO[C@H](CN(C)Cc2ccc(C(F)(F)F)cc2)[C@@H](C)CN([C@@H](C)CO)C(=O)c2cc(NC(=O)Nc3ccc(F)cc3)ccc2O1 do in these assays?
LGR2 antag: -44.3; EWS-Fli inh: 11.9; PAX8 reporter: 95.5*

What do the screens show for `C[C@H]1CN([C@@H](C)CO)C(=O)Cc2cc(NC(=O)Nc3ccc4c(c3)OCO4)ccc2O[C@H]1CN(C)S(=O)(=O)c1ccccc1`?
LGR2 antag: 12.2; EWS-Fli inh: 55.2*

What do the screens show for `O=C(Nc1ccc(S(=O)(=O)N2CCCC2)cc1)c1ccc(CN2CCOCC2)cc1`?
TWEAK Fn14 block: 22.2; TROY NFkB inh: 21.9; EBV LMP1 NFkB: 15.7

Results for CCCCCCCCCCCCCC(=O)NO ?
LGR2 antag: 25.1; TWEAK Fn14 block: -62.8; EWS-Fli inh: 54.6*; TROY NFkB inh: -49.5; PAX8 reporter: 5.3; EBV LMP1 NFkB: -2.8

What do the screens show for `O=C(Cn1nc(C(F)(F)F)c2c1CCC2)NC1CCCCC1`?
TWEAK Fn14 block: -10.1; TROY NFkB inh: -11.6; PAX8 reporter: -3.5; EBV LMP1 NFkB: 44.0*

How did C[C@@H]1CCCCO[C@H](CN(C)Cc2ccccc2)[C@@H](C)CN([C@@H](C)CO)C(=O)c2cc(NC(=O)Nc3ccc4c(c3)OCO4)ccc2O1 do in these assays?
LGR2 antag: -10.6; EWS-Fli inh: -63.5; PAX8 reporter: 6.5

How did O=C(C[C@H]1C=C[C@H](NC(=O)c2ccc(F)cc2)[C@H](CO)O1)NCc1ccncn1 do in these assays?
LGR2 antag: 5.4; EWS-Fli inh: 7.1; PAX8 reporter: -14.2

Results for COc1ccc(/C=N/NC(=O)c2cccnc2)cc1CN1CCCc2ccccc21 ?
LGR2 antag: 5.4; TWEAK Fn14 block: 29.8; EWS-Fli inh: 13.1; TROY NFkB inh: 6.3; PAX8 reporter: 1.8; EBV LMP1 NFkB: -0.7

What do the screens show for `CN(C)CC(=O)Nc1ccc2c(c1)[C@H]1C[C@H](CC(=O)NCc3ccccc3)O[C@H](CO)[C@H]1O2`?
LGR2 antag: -15.1; EWS-Fli inh: -6.3; PAX8 reporter: -3.5

What do the screens show for `Nc1ccc2oc(-c3ccccc3Cl)nc2c1`?
LGR2 antag: -24.7; TWEAK Fn14 block: 51.1*; EWS-Fli inh: 37.8; TROY NFkB inh: -15.2; PAX8 reporter: 26.5; EBV LMP1 NFkB: 29.6

Results for Cc1nc(CSc2nnc(C)s2)cs1 ?
LGR2 antag: 8.0; TWEAK Fn14 block: 0.7; EWS-Fli inh: -11.0; TROY NFkB inh: 8.0; PAX8 reporter: 85.1*; EBV LMP1 NFkB: 3.8

What do the screens show for `Cc1cc(C)c2c(=O)n3c(nc2c1)C(Cc1ccc(O)cc1)NC(=O)c1cc2ccccc2cc1-3` (stereo not given)?
LGR2 antag: 12.2; TWEAK Fn14 block: -12.2; EWS-Fli inh: 27.0; TROY NFkB inh: 20.9; PAX8 reporter: 71.8*; EBV LMP1 NFkB: 0.8

Results for CO[C@@H]1CN(C)C(=O)c2ccc(NC(=O)NC(C)C)cc2OC[C@H](C)N(C(=O)CN(C)C)C[C@H]1C ?
LGR2 antag: 3.4; EWS-Fli inh: -2.4; PAX8 reporter: 4.7

What do the screens show for `COc1ccc(-c2nc(CC(=O)Nc3cccc(S(=O)(=O)NC4=NCCC4)c3)cs2)cc1`?
LGR2 antag: 8.1; TWEAK Fn14 block: -24.3; EWS-Fli inh: -9.1; TROY NFkB inh: -18.3; PAX8 reporter: 74.3*; EBV LMP1 NFkB: 9.3

How did CCOCCCn1cnc2c3cc(F)ccc3n(C)c2c1=O do in these assays?
LGR2 antag: -16.3; TWEAK Fn14 block: 1.7; EWS-Fli inh: -13.6; TROY NFkB inh: -38.2; PAX8 reporter: -20.9; EBV LMP1 NFkB: 57.3*

How did Cc1ccc(S(=O)(=O)Nc2ccc3c(c2)C(=O)N([C@@H](C)CO)C[C@@H](C)[C@@H](CN(C)S(=O)(=O)c2ccc(Cl)cc2)OCCCC[C@@H](C)O3)cc1 do in these assays?
LGR2 antag: 27.7; EWS-Fli inh: 9.5; PAX8 reporter: 82.6*

How did Cc1noc(C)c1S(=O)(=O)Nc1ccc2c(c1)C(=O)N([C@@H](C)CO)C[C@H](C)[C@@H](CN(C)C(=O)Nc1ccc3c(c1)OCO3)OCCCC[C@H](C)O2 do in these assays?
LGR2 antag: 8.2; EWS-Fli inh: 2.4

How did O=C(Nc1ccccc1Cl)c1ccc(C(=O)Nc2ccccc2Cl)cc1 do in these assays?
LGR2 antag: 2.2; TWEAK Fn14 block: -3.0; EWS-Fli inh: 4.3; TROY NFkB inh: 62.0*; PAX8 reporter: -15.3; EBV LMP1 NFkB: 84.9*

How did CCc1ccc2[nH]c(=O)c(CN(CCN3CCCC3)C(=O)NC3CCCCC3)cc2c1 do in these assays?
TWEAK Fn14 block: 85.5*; EBV LMP1 NFkB: 1.2

Results for Cc1ccc(S(=O)(=O)N(C)C[C@@H]2Oc3c(NC(=O)NC(C)C)cccc3C(=O)N([C@@H](C)CO)C[C@@H]2C)cc1 ?
LGR2 antag: -6.4; EWS-Fli inh: -8.0; PAX8 reporter: 0.6

What do the screens show for `C[C@@H]1CCCCO[C@@H](CN(C)Cc2ccc(C(F)(F)F)cc2)[C@@H](C)CN([C@@H](C)CO)C(=O)c2cc(NC(=O)Nc3ccccc3)ccc2O1`?
LGR2 antag: 4.1; EWS-Fli inh: 0.9; PAX8 reporter: 57.6

Results for O=S1(=O)N=C(Oc2cccc3ccccc23)c2ccccc21 ?
LGR2 antag: -17.3; TWEAK Fn14 block: 23.2; TROY NFkB inh: 57.6*; EBV LMP1 NFkB: 8.4

How did COc1ccc2oc(=Nc3ccccc3)c(-c3nc4ccccc4[nH]3)cc2c1 do in these assays?
LGR2 antag: -9.5; TWEAK Fn14 block: 56.4*; TROY NFkB inh: 36.4; PAX8 reporter: -98.5; EBV LMP1 NFkB: -30.5

What do the screens show for `Cc1ccc(C(=O)Sc2cccccc2=O)cc1`?
LGR2 antag: 1.3; TWEAK Fn14 block: 101.8*; EWS-Fli inh: 34.0; TROY NFkB inh: -31.7; PAX8 reporter: 42.5; EBV LMP1 NFkB: -18.6

What do the screens show for `COc1ccc(C(=O)Nc2ccc(N3CCN(C(=O)c4ccccc4C)CC3)cc2)cc1`?
LGR2 antag: 38.0; TWEAK Fn14 block: 3.2; EWS-Fli inh: 14.0; TROY NFkB inh: 24.3; PAX8 reporter: 9.9; EBV LMP1 NFkB: 51.5*

Results for O=C(/C=C/c1ccccc1[N+](=O)[O-])c1ccccc1Br ?
LGR2 antag: inconclusive; TWEAK Fn14 block: 9.9; EWS-Fli inh: 54.4*; TROY NFkB inh: -12.4; PAX8 reporter: 77.6*; EBV LMP1 NFkB: -17.1

What do the screens show for `O=C(/C=C/c1cccnc1)c1ccccc1O`?
LGR2 antag: 2.9; TWEAK Fn14 block: -12.7; EWS-Fli inh: 15.9; TROY NFkB inh: -22.6; PAX8 reporter: 13.1; EBV LMP1 NFkB: 7.0
